Pf Dd2 inh – Plasmodium falciparum Dd2 growth inhibition; P. falciparum Dd2 growth, SYBR Green, 72 h; Potency, µM (top dose mostly 28.9 µM), most hits filed as inhibitors; actives 4.3% (n = 120,000); active means well fitted inhibition curve with a large enough effect; further: nearly all actives have a fitted effect of over 65% in size
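Readout: SYBR Green fluorescence, 485 nm excitation, 535 nm emission, after ~16 h lysis at 37C. Before that, Dd2-infected red cells (2.5% hematocrit) grew 72 h with compound, 29 uM top final concentration.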
Each line names hits and unclear results; the compound was inactive in the other large screens. Only a selection was taken, and hits are over-represented in it overall.

CCc1ccc(-c2cn3c(n2)sc2cc(C(=O)NCCC4=CCCCC4)ccc23)cc1	none
O=C(CC[C@@H]1CNC(=O)[C@@H]2C[C@H](NC(=O)Nc3ccsc3)CN12)NCc1cccs1	none
COC[C@@H]1CN(C(=O)c2cccc(Cl)c2)C[C@H]1C(N)=O	none
OC1(c2csc(CN3CCOCC3)n2)CCN(Cc2ccc(C(F)(F)F)cc2)CC1	none
Cc1cccc(-c2noc([C@@H]3Cc4nc[nH]c4CN3Cc3ccc(C(=O)O)cc3)n2)c1	none
CN(C)c1cccc(C(=O)Nc2nc3ccc(S(=O)(=O)N4CCCC4)cc3s2)c1	Pf Dd2 inh 12.6µM
COc1ccc(-c2cc3c(c(OC)c2)OCCNC3)nn1	none
Cc1c(C)n(Cc2ccccc2)c2ccc(C(=O)N3CCN(c4ccc(F)cc4)CC3)cc12	none
Cc1cnc(C)c(-c2cc(O)c3c(c2)CN(C(=O)c2ccncn2)CCO3)n1	none
COc1ccc(OC(=O)N2CCC(Oc3ccc4c(cnn4CCC(=O)O)c3)CC2)cc1	none
CC(C)C[C@@H]1N[C@H](C(=O)NC2CCCC2)Cc2c[nH]c3cccc1c23	Pf Dd2 inh 13µM
COCCN1C(=O)c2ccccc2C(C(=O)NCCc2c[nH]c3ccccc23)C12CCCC2 (stereo not drawn)	none
Cc1ccc(S(=O)(=O)N(CC(O)Cn2c3ccccc3c3ccccc32)c2cccc(C(=O)N(C)C)c2)cc1 (stereo not drawn)	Pf Dd2 inh 8.9µM
O=C(Nc1ccc([C@H]2OCC(=O)N(Cc3ccc(F)cc3)[C@@H]2CO)cc1)C1CC1	none
Fc1ccc(OCC2CCCN(c3ccc(Cn4ccnc4)cn3)C2)cc1 (stereo not drawn)	Pf Dd2 inh 11µM
Cn1cnc(C(=O)N2[C@@H]3CC[C@H]2CC(NC(=O)c2ccc(F)cc2)C3)c1 (stereo partly drawn)	none
CCc1ccc(CSc2nc(-c3ccc(OC)cc3)nc3c2Cc2c(CO)cnc(C)c2O3)cc1	none
CNc1ccc(-c2noc([C@@H]3CCCN3Cc3ccc(CO)o3)n2)cn1	none
CCS(=O)(=O)N1CCOc2ccc(CN3CCc4ccccc4C3)cc2C1	none
COc1ccc(-c2nc3n(n2)C(c2ccccc2F)C(C(=O)Nc2cccnc2)=C(C)N3)cc1OC (stereo not drawn)	Pf Dd2 inh 10µM
O=C1CCCN1CCCN1C(=O)[C@@H]2C[C@@H](O)CN2C2(CN(Cc3ccc(Cl)cc3)C2)C1=O	none
O=C(c1nc(-c2ccc(F)cc2)c2cnccn12)N1CCCC1	Pf Dd2 inh 6.31µM
COCC(=O)N1CCCC(C(=O)N2CCC(OCc3ccccc3)CC2)C1 (stereo not drawn)	none
C[C@@H](NC(=O)C1CCOCC1)c1onc(-c2cccnc2)c1C(=O)O	none
O=C1NCc2ccccc2CC12CCCN2Cc1ccc(O)cc1O (stereo not drawn)	none
CC(C)(C)C(=O)N1CCC2(CC1)C(=O)N(CC(=O)Nc1cccc(Cl)c1)CN2c1ccccc1	Pf Dd2 inh 4µM
CCCS(=O)(=O)N1C[C@@H](Oc2cccnc2)C[C@@H]1C(=O)NC	none
O=C(CCc1nc2ccccc2s1)N1CCC(c2noc(-c3ccncc3)n2)C1 (stereo not drawn)	none
Cc1nc(-c2c3n(c(=O)n(CC(=O)Nc4cc(Cl)ccc4C)c2=O)CCCCC3)no1	none
CC(C)CN(CCCNC(=O)CN1C(=O)COc2ccc(S(=O)(=O)N3CCCCCC3)cc21)CC(C)C	Pf Dd2 inh 11.2µM
Cc1ccc(CSCC(=O)N2CCN(c3cc(Cl)ccc3C)CC2)cc1	none
Cc1ccc(C)c(S(=O)(=O)NCCn2c(C)cnc2C2CCC2)c1	none
CN(C)c1cccc(-c2cn(C)c(=O)n3cc(CN4CC[S+](=O)([O-])CC4)nc23)c1	none
Cc1ccc(N2C(=O)[C@@H]3C[C@@H](NC(=O)c4cccn4C)CCN3C2=O)cc1	none
CC(C)(C)NC(=O)N[C@H](Cc1ccccc1)C(=O)N1CCOCCNC(=O)CC1	none
CCc1cc(N2CCOCC(O)(CN3CCCC3)C2)nc(N2CCCC2)n1 (stereo not drawn)	Pf Dd2 inh 5.6µM
O=C(NC1CCCN(c2cc(-c3ccc(F)cc3)[nH]n2)C1)c1ccc2c(c1)OCO2 (stereo not drawn)	none
Cc1ccc(S(N)(=O)=O)cc1C(=O)N1CCN(c2ccccc2)C(=O)C1	none
COc1ccc2sc(N(Cc3cccnc3)C(=O)CCc3ccccc3)nc2c1	none
COc1ccc2cc(C(=O)N3CCC4(CC3)CC(c3nc(C)no3)N(C)C4)[nH]c2c1 (stereo not drawn)	none
O=C(COc1ccccc1)Nc1sc2c(c1C(=O)Nc1ccccc1Cl)CCCCC2	none
Cc1ccc2nc(-c3ccc(C)s3)c(Nc3ccc4c(c3)OCCO4)n2c1	none
CCOC(=O)c1c(C)[nH]c(C)c1S(=O)(=O)N1CCCC(C(=O)Nc2cccc(C)n2)C1 (stereo not drawn)	none
CC(C)(C)c1nc(C(=O)NCc2ccc(F)cc2)n2ccccc12	none
CC(=O)Nc1cccc(C(=O)N2CCC(c3n[nH]c(=O)n3-c3ccccc3)CC2)c1	none
Cc1cccc(C(=O)Nc2cc(-c3nc4cccnc4s3)ccc2C)c1	none
COc1ccc(C(=O)N2C[C@@H](COc3ccccc3)[C@H](C(N)=O)C2)cn1	none
N#Cc1ccc(C(=O)N2CCC(n3cc(-c4nc(-c5ccccc5)no4)nn3)C2)cc1 (stereo not drawn)	none
CCN1C(=O)C(O)(c2c(C)[nH]c3ccccc23)c2ccccc21 (stereo not drawn)	none
CCOC(=O)c1[nH]c(C)c(CCC(=O)N2CCN(c3cc(Cl)ccc3C)CC2)c1C	Pf Dd2 inh 0.562µM
O=c1n(-c2ccncc2)nc2n1CCN(Cc1ccc(C(F)(F)F)cc1)C2	Pf Dd2 inh 7.9µM
O=C(c1ccc(C(F)(F)F)cc1)N1CCC(N2CCCS2(=O)=O)CC1	none
c1cc2c(cc1-c1cnc3n1C[C@H](CNC1CCOCC1)OC3)OCO2	none
O=C(c1nnn2cc(-c3ccc(F)cc3)[nH]c(=O)c12)N1CCCCC1	none
O=C(c1cc(F)ccc1Cl)N1C[C@@H](CO)[C@H](c2ccncc2)C1	none
CCN(CC)CCNC(=O)c1ccc2c(c1)N(Cc1ccccc1)C(=O)c1ccccc1S2=O (stereo not drawn)	none
COc1ccc(CN2C[C@@H](F)[C@@H](OCc3nc4ccc(F)cc4[nH]3)C2)cn1	none
O=C(NCCc1ccc(Cl)cc1)c1nc(-c2ccccc2)c2ccccn12	none
CNC(=O)NC[C@H]1CCN(Cc2cccc(F)c2F)C[C@H]1N(C)C	none
O=C(Cc1n[nH]c(=O)c2ccccc12)NC1CCCc2c1[nH]c1ccccc21 (stereo not drawn)	none
CCc1nc(-c2c3n(c(=O)n(CC(=O)Nc4cc(C)ccc4OC)c2=O)CCCC3)no1	none
COc1ccc(-c2cc(N3CCCC(NC(=O)c4cccc(C(F)(F)F)c4)C3)n[nH]2)cc1 (stereo not drawn)	Pf Dd2 inh 1.3µM
COCCOCC1(CNCC2CC2)C[C@@H](O)[C@@H](O)C1 (stereo partly drawn)	none
CC(C)NC(=O)C1CCN(C(=O)c2cc3sccc3n2Cc2ccc(Cl)cc2)CC1	Pf Dd2 inh 11µM
COc1ccccc1CN1CCCC(CN(CCN(C)C)C(=O)c2cc(C(C)C)no2)C1 (stereo not drawn)	none
O=C(NC[C@H]1OC[C@@H](NC2CCC(F)(F)CC2)[C@@H]1O)N1CCOCC1	none
O=C1CCN(C(=O)c2ccsc2)CCCCCCN1	none
O=C(c1ccc(Br)s1)N(Cc1cccnc1)c1nc2ccc(F)cc2s1	Pf Dd2 inh 2.5µM
Cc1nocc1C(=O)N1C[C@@H](CO)[C@H](c2ccccn2)C1	none
CN1C(=O)CO[C@H]2CN(Cc3c[nH]c4ccccc34)C[C@H]21	none
COc1ccc(S(=O)(=O)N(CC(=O)NCc2ccccc2)c2ccc(C)cc2)cc1OC	none

Source: PubChem (National Center for Advancing Translational Sciences (NCATS))
